The whole screen tested about 420,000 compounds, of which about 50,000 (12%) were called active. Not shown: some 26% with an inconclusive outcome. The call rests on the fitted dose curve; in most records, active means well fitted inhibition curve with a large enough effect; inconclusive means small, poorly fitted or top-dose-only effect; inactive means flat fitted curve, though single readings scatter. Shown is part of a subset that was picked to be rich in actives. Where a call stands in place of a potency, no number is given.
Potency means the concentration at half of the fitted maximal effect.

The assay is described as follows: qHTS for Inhibitors of human tyrosyl-DNA phosphodiesterase 1 (TDP1): qHTS in cells in presence of CPT. Further: nearly all actives have a fitted effect of over 55% in size. The settings on record: chicken DT40 Tdp1-/-;hTDP1 cells + 20 nM CPT, ATP luminescence, 48 h; series mostly up to 46.2 µM. The essentials:
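Chicken DT40 Tdp1-/- cells stably complemented with human TDP1 were seeded at 400 cells/well in medium containing 20 nM camptothecin, exposed to pin-transferred compounds, and grown at 37 °C for at least 48 hr. Viability was read as ATP luminescence.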
In general terms: Quantitative high-throughput screening tests each substance at several concentrations.
In the case of `CCOC(=O)/C=C/C(=O)OCC(=O)NC(c1ccccc1)c1ccccc1`, the Potency was 5.8 µM (active). In the case of `c1ccc(-c2cc(-c3ccccc3)[nH]n2)cc1`, the Potency entry was “inactive”. As to `Cn1c(=O)c(=O)n(C)c2cc(S(=O)(=O)NCCN3CCN(c4ccccc4F)CC3)ccc21`, the Potency entry is “inactive”.

With `CCn1c(SCC(=O)NC2CCCC2)nnc1-c1ccoc1C`, the Potency entry was “inactive”. The value for `Cn1c(CNC(=O)C(C)(C)C)nc2ccccc21` was “inactive”; that for `O=C(Nc1ccn(Cc2ccc(F)cc2)n1)c1ccncc1` was 18.4 µM (active); that for `CCOc1cc(CN2CCCC(CO)(Cc3ccc(F)cc3F)C2)ccc1OC` (stereo not drawn) was “inactive”. The value for `Cn1c(SCC(=O)N/N=C/c2ccc(O)c(O)c2)nc2ccccc21` was “inactive”; that for `COc1ccc(-c2nc(Cn3c(=O)cc(C)c4c(C)nn(-c5ccccc5)c43)c(C)o2)cc1OC` was “inactive”; that for `CCC(C(=O)Nc1cccc(-c2nc3cccnc3s2)c1C)c1ccccc1` (stereo not drawn) was 20.6 µM (active). Take `COc1cc(-c2nnc(NC(=O)CS(=O)(=O)c3ccc(Cl)cc3)o2)cc(OC)c1OC`: the Potency result is “inactive”. On to `S=C(NCc1ccc(Cl)cc1)NC1CCCCC1`, for which the Potency entry is “inactive”.

In the case of `CCCN(CCC)c1c([N+](=O)[O-])c(=O)oc2ccccc12`, the Potency entry was “inactive”. Consider `COc1ccc(/C=N/Nc2nc3ccccc3c(=O)[nH]2)cc1`, for which the Potency result was “inactive”. As for `Cc1cc(C(=O)N/N=C\C(Br)=C\c2ccccc2)c(C)o1`, the Potency is 8.2 µM (active).

Take `CCOC(=O)CNc1nc(Cl)nc(Nc2ccc(OC)cc2OC)n1`: the Potency result is “inactive”. The value for `COCCN1Cc2cccc(C(=O)Nc3ccccc3OC)c2C1=O` was “inactive”; that for `COC(=O)c1ccc(C)c(NC(=O)C2CC(=O)N(C3CCCC(C)C3C)C2)c1` (stereo not drawn) was “inactive”; that for `CCN1C(=O)c2cccc3c(N)ccc1c23` was 11.6 µM (active). Then `CC(C)N(C(=O)CSc1nnc(NC2CC2)s1)c1ccccc1`, with “inactive”. With `O=c1[nH]n(-c2ccc([N+](=O)[O-])cc2)c(=O)c2ccccc12`, the Potency result was “inactive”. As to `CC(NC(=O)COc1cccnc1[N+](=O)[O-])c1ccc(Cl)cc1Cl` (stereo not drawn), the Potency entry is “inactive”. For `O=C(N/N=C/c1c(Cl)[nH]c2ccccc12)c1sc2ccccc2c1Cl`, the Potency is 23.1 µM (active).

As for `OC(CBr)C[n+]1cccc2cc(Br)ccc21` (stereo not drawn), the Potency is 4.47 µM (active). With `Fc1ccc(-c2ccc(NCCN3CCOCC3)nn2)cc1`, the Potency entry was “inactive”. For `COC(C(=O)NCc1ccccc1C)c1ccccc1` (stereo not drawn), the Potency result is “inactive”.

Take `COc1ccc(C2/C=C\CN(CC(C)C)CC(=O)N2Cc2ccc(F)cc2)cc1` (stereo not drawn): the Potency entry is “inactive”.

With `COC(=O)c1cc(NC(=O)c2ccco2)ccc1N1CCOCC1`, the Potency result is “inactive”.

The record behind these values is PubChem BioAssay AID686979 (National Center for Advancing Translational Sciences (NCATS), 2013).
